Source: PubChem BioAssay
Tau ThT inhib: qHTS for Inhibitors of Tau Fibril Formation, Thioflavin T Binding; recombinant tau K18 P301L, heparin-induced fibrillization, ThT fluorescence; 2.1% of 270,000 active; Potency, µM (titrated, usually from 57.4 µM), without a hit: at the top dose activity, negative = inhibition, actives largely listed as inhibitors; AID 1460, 2008; note: nearly all actives have a fitted effect of over 55% in size
Target sequence (P10636 561-689 P618L limits assumed): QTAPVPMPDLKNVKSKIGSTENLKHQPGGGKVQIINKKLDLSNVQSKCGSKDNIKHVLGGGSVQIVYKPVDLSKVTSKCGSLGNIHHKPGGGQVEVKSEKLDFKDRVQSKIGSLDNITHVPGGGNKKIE
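Heparin-induced (20 uM) aggregation of recombinant human K18 P301L tau, 15 uM unlabeled with 0.24 uM labeled, pH 7 acetate buffer, 6 hr at 37 C with compound. Fibrils quantified by 30 uM ThT fluorescence after 1 hr ambient incubation.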
Tau FP inhib: qHTS for Inhibitors of Tau Fibril Formation, Fluorescence Polarization; Microtubule-associated protein tau (Homo sapiens), P10636; K18 P301L tau heparin fibrillization, Alexa594 FP, 6 h; Potency, µM (doses to about 57.7 µM), inactives show top-dose activity, negative = inhibition, actives largely listed as inhibitors; 0.39% of 280,000 active; note: nearly all actives have a fitted effect of over 55% in size
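Human K18 P301L fragment (15 uM unlabeled plus 0.24 uM Alexa 594-labeled) in 100 mM sodium acetate pH 7 with compound, aggregation induced by 20 uM heparin for 6 hr at 37 C. ThT (30 uM) added for 1 hr, then Alexa 594 FP read.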
RORg inh: qHTS for inhibitors of ROR gamma transcriptional activity; Drosophila S2 Gal4-RORgamma UAS-luciferase reporter, 20 h; Potency, µM (top dose mostly 53.6 µM), for the others: top-dose activity change, negative = inhibition, usual class: inhibitors; 5.4% of 310,000 active; note: nearly all actives have a fitted effect of over 60% in size
Target sequence (P51450 whole entry, looked up, the tested form may be a part): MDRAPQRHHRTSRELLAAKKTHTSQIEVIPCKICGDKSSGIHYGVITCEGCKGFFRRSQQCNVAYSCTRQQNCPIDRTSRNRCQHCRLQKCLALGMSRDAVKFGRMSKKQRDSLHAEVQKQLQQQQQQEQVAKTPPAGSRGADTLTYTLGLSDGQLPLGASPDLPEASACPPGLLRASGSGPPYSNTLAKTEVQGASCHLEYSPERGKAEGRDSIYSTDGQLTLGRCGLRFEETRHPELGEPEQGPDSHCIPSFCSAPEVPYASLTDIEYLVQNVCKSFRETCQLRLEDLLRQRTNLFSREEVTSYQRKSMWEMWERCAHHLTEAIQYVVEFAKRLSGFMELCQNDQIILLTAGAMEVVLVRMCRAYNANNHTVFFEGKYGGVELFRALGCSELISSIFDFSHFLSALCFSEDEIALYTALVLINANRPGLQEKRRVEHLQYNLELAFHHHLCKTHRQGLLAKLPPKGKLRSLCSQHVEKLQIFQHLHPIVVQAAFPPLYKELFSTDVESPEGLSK
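Compounds are pin-transferred onto Drosophila Schneider cells expressing a copper-inducible Gal4–ROR gamma transactivation domain fusion. After 1 hr, copper sulfate is added to 700 uM final; luciferase is read 20 hr later.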
Gal4-VP16 FLuc: VP16 counterscreen qHTS for inhibitors of ROR gamma transcriptional activity. 3.5% of 310,000 active. Drosophila S2 Gal4-VP16 UAS-luciferase, luminescence, 20 h. Potency, µM (doses to about 53.6 µM), inactives show at the highest dose activity, negative = inhibition, most hits filed as inhibitors;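 note: Gal4-VP16 expression switched on by copper sulfate through the metallothionein promoter; nearly all actives have a fitted effect of over 50% in size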
Tau fluor counter: Counterscreen qHTS for Inhibitors of Tau Fibril Formation, Fluorescence Polarization; tau K18 P301L Alexa594 fluorescence, heparin fibrillization; Potency, µM (highest dose often 57.7 µM), for the others: at the highest dose activity change, negative = decrease; 0.93% of 280,000 active; note: nearly all actives have a fitted effect of over 55% in size
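Human tau K18 P301L (15 uM unlabeled, 0.24 uM Alexa 594-labeled) in 100 mM sodium acetate pH 7 with 20 uM heparin, 6 hr at 37 C. ThT 30 uM added, 1 hr ambient; Alexa 594 FP and total fluorescence read at 555/632 nm.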
Active calls of the source: *; ? = inconclusive; . = no result given; [ ] = dose if it differs, or a comment. This is a sample that favours compounds with a hit; in the whole collection about 7.3% have one here. Calls come from the whole dose curve; as a rule, active = well fitted curve in the direction sought with a large enough effect; inconclusive = small, poorly fitted or top-dose-only effect, or another doubt; inactive = no such curve, though single readings can be large; an effect the other way counts as inactive or inconclusive. % is set by controls: 0 for no effect and ±100 for the full control effect; potency is the fitted concentration of half-maximal effect.

SMILES	Tau ThT inhib	Tau FP inhib	RORg inh	Gal4-VP16 FLuc	Tau fluor counter
Cc1ccc2c(C)c(C(=O)Nc3nnc(C)s3)oc2c1	-14%	?	-15%[10 µM]	-1%	-7%
COc1ccc(-c2csc3nc(-c4ccccc4C)oc(=O)c23)cc1OC	-10%	-15%	.	.	-14%
COc1ccc(Nc2ncnc3onc(C)c23)cc1Cl	-3%	-3%	.	.	-13%
Cc1cc(C)nc(Nc2n[nH]c(-c3ccccc3C)n2)n1	-9%	-3%	?	-6%	-2%
COc1cc2oc(-c3ccccc3)cc(=O)c2cc1OC	-15%	-9%	26%	5%	-18%
CC(/C=N/NC(=O)c1ccncc1)=C\c1ccc(C(C)C)cc1	20µM*	?	-7%	0%	-21%
C/C(=N\Nc1ccccn1)c1ccc(N2CCOCC2)cc1	?	1%	7.1µM*	?	-19%
COC(=O)Cc1ccc(NC(=S)NCCSc2ccc(Cl)cc2)cc1	-14%	?	16µM*	?	7.9µM*[quencher]
Cc1cccc(N=C2NC(=O)/C(=C/C=C/c3ccco3)S2)c1C	16µM*	?	-5%	-13%	?
Cn1cc(Br)c(C(=O)NC2CCCCCC2)n1	.	.	2%	22%	.
CC(C)CN(CCNC(=O)c1cn(C)c2ccc(S(=O)(=O)N3CCCCCC3)cc2c1=O)CC(C)C	-3%	-8%	.	.	-19%
O=C(NNC(=O)c1cccs1)c1ccccc1	-2%	0%	1%	5%	-6%
CO[C@H](C(=O)[C@@H](O)[C@@H](C)O)C1Cc2cc3cc(O[C@H]4C[C@@H](O[C@H]5C[C@@H](O)[C@H](O)[C@@H](C)O5)[C@@H](O)[C@@H](C)O4)c(C)c(O)c3c(O)c2C(=O)[C@H]1O[C@H]1C[C@@H](O[C@H]2C[C@@H](O[C@H]3C[C@](C)(O)[C@H](O)[C@@H](C)O3)[C@H](O)[C@@H](C)O2)[C@H](O)[C@@H](C)O1 (some centres not stated)	.	.	0.63µM*	0.5µM*	.
COc1ccccc1CCNC(=O)C(C)Sc1nc(-c2ccccc2)cc(C(F)(F)F)n1 (configuration not stated)	-3%	-2%	.	.	-7%
CCOc1ccccc1OCCCCn1c(-c2ccc(Cl)cc2)nc2ccccc2c1=O	-4%	-7%	.	.	-15%
O=c1[nH]c(-c2ccccn2)nc(C(F)(F)F)c1Br	-15%	-3%	2.2µM*	5µM*	-3%
Cc1ccc(NC(=O)Cn2c(=O)ccc3cc(S(=O)(=O)N4CCCC4)ccc32)cc1C	-10%	-9%	.	.	-17%
COc1ccc(NC(=O)CCC(=O)N/N=C/c2cn(C)nc2C)cc1	.	-4%	15%	2%	-18%
CCOC(=O)Cc1ccc(NC(=O)NCc2ccc3c(c2)CCN3C(=O)CC)cc1	-5%	-3%	.	.	-13%
Cc1ccc(-c2c(C#N)c(N)nc3c2CCCC3)o1	-7%	-2%	20%	21%	-8%
COc1cc2[nH]c(=S)nc(NCc3cccs3)c2cc1OC	?	-3%	6.3µM*	13µM*	-18%
CCc1nc(Nc2ccc(N3CCN(C(C)=O)CC3)cc2)c2oc3ccccc3c2n1	13µM*	16%	-23%	-17%	?
COc1cc(-c2cccs2)cc(=O)c2c(C)oc(C)c12	25µM*	?	7%	-8%	-19%
Cc1ccc2nc(/C(C#N)=C\c3ccc(N4CCCCC4)c([N+](=O)[O-])c3)[nH]c2c1	3.2µM*	7%	?	-13%	-30%
CCC(=O)Nc1cccc2cccnc12	-1%	6%	-18%	-12%[10 µM]	4%
SMILES	Tau ThT inhib	Tau FP inhib	RORg inh	Gal4-VP16 FLuc	Tau fluor counter
CCOc1ccc(NC(=O)c2oc3ccccc3c2NC(=O)C2CCCCC2)cc1	-3%	-5%	.	.	-26%
O=[N+]([O-])c1cc(Cl)cc(/C=N/Nc2nc3ccccc3s2)c1O	11µM*	-3%	0.89µM*	2.2µM*	25µM*[quencher]
Cc1[nH]n(-c2ccccc2)c(=O)c1N=Nc1ccccc1	?	2%	20%	?	-6%
COc1ccccc1CN1CC[C@@]2(CCCN(C(=O)c3cc(C(F)(F)F)cc(C(F)(F)F)c3)C2)C1	.	.	-1%	9%	.
COc1ccc(-c2cc(NCc3ccccn3)n3ncnc3n2)cc1	-6%	1%	2.8µM*	?	-6%
COCC#Cc1ccc(C2NC(C(=O)O)CCC2C)cc1 (configuration not stated)	-2%[11.5 µM]	-9%[11.6 µM]	8%[10 µM]	0%[10 µM]	-2%[11.6 µM]
COc1cccc2cc(-c3nc4ccccc4[nH]3)c(=O)oc12	.	.	38%[1.91 µM]	-13%	.
COc1ccccc1/C=C\C=N\n1c(-c2ccc(Cl)cc2Cl)n[nH]c1=S	4%	-5%	7.9µM*	10µM*	-6%
O=C(CN1CCCc2ccccc21)N/N=C/c1ccc(O)cc1O	?	10%	?	22µM*	?
Cc1ccccc1C(=O)NC(=S)Nc1ccc(N2CCOCC2)cc1	?	4%	20µM*	?	-27%
COc1ccc(C(=O)CSc2nc(-c3ccccn3)nc(C)c2Cl)cc1	.	3%	2.8µM*	?	-20%
COc1ccc(/C=C(\NC(=O)c2cccs2)C(=O)NC(C)(C)C)cc1OC	.	.	-4%	4%	.
O=C(c1ccccc1)c1c2c(cc3sc4ccccc4[n+]13)-c1cccc3cccc-2c13	6.3µM*	?	?	10µM*	?
CSc1ccccc1C(=O)Nc1ccc2c(c1)OCCO2	-9%	-4%	2%	28%	-4%
CCNC(=S)NS(=O)(=O)c1ccccc1	-2%	-2%	?	-3%	-3%
C=CCOc1c(Br)cc(CNc2nccs2)cc1OC	-17%	0%	13µM*	18µM*	-26%
COc1ccc(C2/C=C\CN(Cc3ccccc3)C(C)C(=O)N2Cc2ccc(F)cc2)cc1 (configuration not stated)	.	.	?	-3%	.
Cc1cc(C)cc(C(=O)Nc2nnc(SCC(=O)N3CCCc4ccccc43)s2)c1	4%	10%	-1%	-11%	0%
CNc1cc(C(F)(F)F)nc(-c2ccccn2)n1	-12%	-8%	0.71µM*	13µM*	-13%
CC1(C(=O)Nc2ccc3ccccc3c2)CC1(Br)Br (configuration not stated)	?	1%	11µM*	?	-24%
Cc1ccc(C(=O)N/N=C\c2ccc(-c3ccc(Cl)cc3)o2)cn1	?	-7%	2.5µM*	10µM*	?
CCn1c2ccccc2c2nnc(NN)nc21	14µM*	?	?	1%	-11%
COc1nc(C)ccc1-c1noc(-c2cccnc2)n1	.	.	14µM*	-4%	.
CN(C)c1ccc(/C=N/NC(=O)C(O)(c2ccccc2)c2ccccc2)o1	?	-7%	8.9µM*	11µM*	-6%
COc1ccc2nc3cccc(OC)c3nc2c1	16µM*	?	?	?	-26%
CS(=O)(=O)N(CC(=O)N1CCC(C(N)=O)CC1)Cc1ccc(Cl)c(Cl)c1	.	.	-24%	1%	.
